Assay results as given in PubChem BioAssay AID2534 (National Center for Advancing Translational Sciences (NCATS), 2010).
Results filed as inconclusive are left out. Activity calls are given as the source filed them. Calls follow the shape of the dose curve; as a rule, active = well fitted curve in the direction sought with a large enough effect; inconclusive = small, poorly fitted or top-dose-only effect, or effect the other way, or another doubt; inactive = no such curve, though single readings can be large or run the other way.

Biological target: Pyruvate kinase PKLR (Homo sapiens) (UniProt P30613)
Test: Secondary Concentration-Response Assay for Activators of Human Reticulocyte Pyruvate Kinase: for Probe SAR
Details: purified hPK-R, ATP production, Kinase-Glo luminescence; series mostly up to 57.5 µM; activity change, negative = inhibition: at the top concentration
Source text: NIH Chemical Genomics Center [NCGC]
Wael M. Rabeh, Lyudmila Nedyalkova and Hee-Wan Park [Structural Genomics Consortium, 100 College St. Toronto, Ontario, Canada]
Human pyruvate kinase reticulocyte (hPK-R) enzyme was supplied as a highly purified (>95% pure) preparation from Structural Genomics Consortium in Toronto (Ontario, Canada) and assayed for its ability to generate ATP from ADP using phosphoenolpyruvate (PEP) as a substrate. ATP generation was detected in a coupled reaction by luciferase-mediated luminescence, an ATP-dependent process. Pyruvate kinase substrates, PEP and ADP, were present in the assay at Km and approximately 10-fold below Km respectively. The enzyme was assayed at an intermediate level of activity to screen for both inhibitors and activators.
NCGC Assay Protocol Summary for R-isoform
Three uL of substrate mix (at r.t.) in assay buffer (50 mM Imidazole pH7.2, 50 mM KCl, 7 mM MgCl2, 0.01% Tween 20, 0.05% BSA) was dispensed into white solid bottom 1,536 well microtiter plates so that the final concentrations of substrates in the assay were 0.1 mM ADP and 0.5 mM PEP. 23 nL of compound were delivered by a pin tool and 1 uL of enzyme mix (final concentration of 0.1 nM) in assay buffer (4 degree Celsius) was added. Plates were incubated at room temperature for 1 hour. Two uL of detection mix (Kinase-Glo, Promega; at 4 degree Celsius protected from light) was added and luminescence read by a ViewLux (Perkin Elmer) at 1 second exposure/plate. Data were normalized to the uninhibited (row 31). Additionally, a no enzyme and 5-fold enzyme control was dispensed in row 32, split equally between the two conditions.

Chain of Pyruvate kinase PKLR (Homo sapiens) (P30613 whole entry, looked up): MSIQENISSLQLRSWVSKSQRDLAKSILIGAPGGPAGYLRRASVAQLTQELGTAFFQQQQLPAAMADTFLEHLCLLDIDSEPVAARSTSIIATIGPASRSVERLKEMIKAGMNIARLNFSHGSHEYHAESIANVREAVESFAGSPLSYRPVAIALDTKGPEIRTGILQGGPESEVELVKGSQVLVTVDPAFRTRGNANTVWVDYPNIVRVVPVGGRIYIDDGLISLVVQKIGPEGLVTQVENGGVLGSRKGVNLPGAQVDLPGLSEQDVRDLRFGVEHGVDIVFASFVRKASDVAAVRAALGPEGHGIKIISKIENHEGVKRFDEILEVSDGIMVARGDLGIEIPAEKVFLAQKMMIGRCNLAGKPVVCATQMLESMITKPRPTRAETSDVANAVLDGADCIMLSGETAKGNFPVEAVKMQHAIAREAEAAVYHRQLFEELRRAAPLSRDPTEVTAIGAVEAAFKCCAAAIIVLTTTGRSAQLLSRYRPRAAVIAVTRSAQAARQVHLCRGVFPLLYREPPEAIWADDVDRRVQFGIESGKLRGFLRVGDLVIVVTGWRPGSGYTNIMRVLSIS

Activity change, negative = inhibition, inactive:
O=C1c2ccccc2C(=O)N1c1cncc2ccccc12 9.51%
O=C1CCc2cc(S(=O)(=O)Nc3ccccc3Cl)ccc2N1 1.37%
CN(C)c1cccc(S(=O)(=O)N2CCN(S(=O)(=O)c3ccc4c(c3)OCCO4)CC2)c1 27.9%
O=C(O)c1ccccc1SC1=NS(=O)(=O)c2ccccc21 -92.8%
O=C1c2ccccc2C(=O)N1c1ccc2ncccc2c1 14.8%
O=C1c2ccccc2C(=O)N1Cc1cccnc1 4.78%
O=C1CCc2cc(S(=O)(=O)Nc3ccccn3)ccc2N1 7.53%
O=C1c2ccccc2C(=O)N1Cc1ccccc1 8.92%
O=C1CCc2cc(S(=O)(=O)Nc3ccc(Cl)c(Cl)c3)ccc2N1 4.75%
O=C1CCc2cc(S(=O)(=O)Nc3cccc4ccccc34)ccc2N1 -2.68%
Cc1cc(N2C(=O)c3ccccc3C2=O)no1 -6.05%
N#Cc1cccc(NS(=O)(=O)c2ccc3c(c2)CCC(=O)N3)c1 4.74%
O=C1CCc2cc([S+](=O)([O-])NC3CCOCC3)ccc2N1 -3.67%
O=C1CCc2cc(S(=O)(=O)Nc3cccc(Oc4ccccc4)c3)ccc2N1 1.08%
O=C1c2ccccc2C(=O)N1c1cnc2ccccc2c1 10.5%
CCNc1cccc(S(=O)(=O)N2CCCN(S(=O)(=O)c3ccc4c(c3)OCCO4)CC2)c1 25.1%
Cc1ccc(Cl)cc1NS(=O)(=O)c1cc2c(cc1Cl)CCC(=O)N2 -2.79%
O=C1CCc2cc(S(=O)(=O)Nc3cccnc3)ccc2N1 1.36%
CCCCN1C(=O)c2ccccc2C1=O 4.02%
O=C1c2ccccc2C(=O)N1Cc1ccccn1 5.95%
O=C1CCc2cc(S(=O)(=O)Nc3ccc4c(c3)CCC4)ccc2N1 11%
Cc1ccc(NS(=O)(=O)c2ccc3c(c2)CCC(=O)N3)cc1 13.9%
COC(=O)c1ccc2c(c1)S(=O)(=O)N=C2Sc1cc(C)ccc1C -60.5%
N#Cc1ccc(NS(=O)(=O)c2ccc3c(c2)CCC(=O)N3)cc1 0.584%
O=C1c2ccccc2C(=O)N1c1nccs1 8.19%
COc1cccc(Cn2ncc3c4sc(S(C)=O)cc4n(C)c3c2=O)c1 (stereo not given) 11.7%
O=C1c2ccccc2C(=O)N1c1ccc2ccccc2n1 -5.73%
O=C1CCc2cc(S(=O)(=O)Nc3cccc(F)c3)ccc2N1 -6.29%
Cc1cc(NS(=O)(=O)c2ccc3c(c2)CCC(=O)N3)ccc1Cl 6.47%
Cc1ccc(NS(=O)(=O)c2ccc3c(c2)CCC(=O)N3)cc1F 1.93%
CC(C)Nc1cccc(S(=O)(=O)N2CCCN(S(=O)(=O)c3ccc4c(c3)OCCO4)CC2)c1 15.9%
O=C1c2ccccc2C(=O)N1c1cccnc1 -5.55%
COc1ccc(NS(=O)(=O)c2ccc3c(c2)CCC(=O)N3)cc1 15.1%
Cc1ccc(NS(=O)(=O)c2ccc3c(c2)n(C)c(=O)n3C)cc1C 12.9%
O=C1CCc2cc(S(=O)(=O)Nc3ccc(F)c(Cl)c3)ccc2N1 -3.48%
Cc1ccc(C)c(SC2=N[S+](=O)([O-])c3cc(C(=O)Nc4ccc5ncccc5c4)ccc32)c1 -22.6%
O=C1CCc2cc(S(=O)(=O)NCc3ccccc3)ccc2N1 8.42%
Cc1cccc(NS(=O)(=O)c2ccc3c(c2)CCC(=O)N3)c1 10.5%
O=C1NS(=O)(=O)c2ccccc21 -1.36%

outcome, inactive:
Cc1cc2c(s1)c1cnn(Cc3ccccc3F)c(=O)c1n2C
